# Assay outcomes: PubChem, National Center for Advancing Translational Sciences (NCATS)
# Only some compounds are listed: those with a hit (about 10% of all), similar ones and a draw of the others.
# G9a block: inhibitors of human histone lysine methyltransferase G9a. Q96KQ7. G9a H3K9 monomethylation, AlphaScreen, 2 h. Potency, µM (doses to about 102 µM), for inactives: at the top dose activity, negative = inhibition, most hits filed as inhibitors. 350,000 compounds, 8.8% hits; note: potency is the fitted concentration of half-maximal effect; nearly all actives have a fitted effect of over 75% in size
# Target sequence (Q96KQ7 913-1193 limits assumed): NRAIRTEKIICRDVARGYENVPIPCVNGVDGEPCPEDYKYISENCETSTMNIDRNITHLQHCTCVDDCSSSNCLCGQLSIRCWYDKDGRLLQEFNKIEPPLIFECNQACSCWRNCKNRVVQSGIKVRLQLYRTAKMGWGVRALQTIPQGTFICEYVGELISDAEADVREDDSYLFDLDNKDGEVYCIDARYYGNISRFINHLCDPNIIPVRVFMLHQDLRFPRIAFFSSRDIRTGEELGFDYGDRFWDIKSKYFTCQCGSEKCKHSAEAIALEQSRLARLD
#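 Enzyme 20 nM + cpd, 15 min RT; add b-H3K9 pep 500 nM / SAM 20 uM; 2 h RT; anti-H3K9me1 Ab 0.5 ug/mL + SA donor / anti-rabbit acceptor beads 20 ug/mL each, 10 min; AlphaScreen read.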
# PLK1 PBD block: PLK1 (human) polo-box domain binding inhibition. P53350. Plk1 PBD binding of FITC phosphopeptide, fluorescence polarization. Potency, µM, for inactives: max response, negative = inhibition, hits mostly inhibitors. 360,000 compounds, 2.8% hits; note: potency is the fitted concentration of half-maximal effect; series mostly up to about 57 µM; nearly all actives have a fitted effect of over 65% in size
# VDR inh: vitamin D3 receptor (human) inhibition. 400,000 compounds, 0.93% hits. Potency, µM, inactives show max response, negative = inhibition, actives largely listed as inhibitors. VDR-SRC2-3 peptide fluorescence polarization, 2 h; note: potency is the fitted concentration of half-maximal effect
# Target sequence (P11473 whole entry, looked up): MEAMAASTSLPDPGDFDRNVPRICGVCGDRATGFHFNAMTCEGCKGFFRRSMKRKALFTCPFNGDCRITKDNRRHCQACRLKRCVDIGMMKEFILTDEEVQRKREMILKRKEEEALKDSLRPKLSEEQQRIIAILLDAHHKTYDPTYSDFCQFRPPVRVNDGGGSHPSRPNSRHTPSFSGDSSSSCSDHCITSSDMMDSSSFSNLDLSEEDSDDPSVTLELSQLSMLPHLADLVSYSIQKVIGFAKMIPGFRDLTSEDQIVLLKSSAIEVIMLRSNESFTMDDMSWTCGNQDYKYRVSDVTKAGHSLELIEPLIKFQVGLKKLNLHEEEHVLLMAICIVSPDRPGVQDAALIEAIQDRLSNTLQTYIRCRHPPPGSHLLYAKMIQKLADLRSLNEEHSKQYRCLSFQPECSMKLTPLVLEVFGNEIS
#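 Two reagent solutions held at 4 deg C in the dark were dispensed, compounds pinned at 23 nl, and the mixture incubated 2 h at room temperature. Read-out: fluorescence polarization of VDR–SRC2-3 peptide binding.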
# MmCpn inh: blocks the Methanococcus maripaludis chaperonin Mm-Cpn. purified Mm-Cpn ATPase, ADP Transcreener TR-FRET. Potency, µM (highest dose often 76.9 µM), for the others: at the top dose activity, negative = inhibition, usual class: inhibitors. 330,000 compounds, 0.031% hits. AID 504842; note: potency is the fitted concentration of half-maximal effect; nearly all actives have a fitted effect of over 80% in size
#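 Eu-cryptate anti-ADP/ADP-d2 competition gives a ratio inversely related to ADP. Enzyme at 25 nM was pre-exposed to compound for 10 min, then given 10 uM ATP for 30 min, 37°C throughout.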
# Sfp inh: blocks B. subtilis Sfp PPTase activity | Q9F4F7 | Biochemical Sfp PPTase activity, qHTS | Potency, µM, inactives show largest response in the series, negative = inhibition, hits mostly inhibitors | 310,000 compounds, 3.5% hits;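 note: the enzyme is Sfp with the accession as filed and its product quenches rhodamine fluorescence; potency is the fitted concentration of half-maximal effect; 0% = enzyme reaction without inhibitor and -100% = no enzyme wells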
#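 With Hepes-Na pH 7.6 buffer containing 10 mM MgCl2, Sfp (15 nM) modified BHQ-2-YbbR (12.5 uM) using rhodamine-CoA (5 uM). Two reads 30 minutes apart at 525/598 nm yielded each well's rate.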
# CCT modulator: changes cytosolic chaperonin activity. purified chaperonin ATPase assay, HTRF ADP detection, 30 min. activity change, % (no concentration beside the values), hits read low. 360,000 compounds, 0.3% hits. AID 651819; in the data active = activity change below about -30%
#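 TRiC (40 or 20 nM final, by batch activity) in 30 mM Tris pH 7.4, 100 mM KCl, 5 mM MgCl2, 1 mM DTT was treated with compound at 76 uM single dose, then 10 uM ATP, 30 min at 37 °C. ADP was read by HTRF Transcreener.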
# Numbers without * were called inactive; ? = inconclusive; / = no result given; [ ] = dose if it differs, or a comment. Unless noted, calls come from the whole dose curve; as a rule, active = well fitted curve in the direction sought with a large enough effect; inconclusive = small, poorly fitted or top-dose-only effect, or another doubt; inactive = no such curve, though single readings can be large; an effect the other way counts as inactive or inconclusive. Unless noted, % is set by controls: 0 for no effect and ±100 for the full control effect.
SMILES,G9a block,PLK1 PBD block,VDR inh,MmCpn inh,Sfp inh,CCT modulator
COCCCN(C(=S)Nc1ccc(C)cc1Cl)C(C)c1ccncc1 (configuration not stated),21.6%[59 µM],-5.1%,11.3%,0.7%,-10.2%,2.1
CSc1nc(NCCOC(C)=O)c(C#N)c(-c2ccc(C(C)(C)C)cc2)n1,27.2%[59 µM],/,4.7%,/,/,/
Nc1nc2ccccc2n1/N=C/c1cccnc1,/,1.8%,?,/,/,-1.5
COc1cccc(CNC(=O)c2cc3c(s2)-c2c(C)cccc2OC3)c1,28.4%[59 µM],/,-2.5%,/,/,/
CCOP(=O)(OCC)C(C#N)=C1SCN(c2ccc(Cl)cc2)CS1,?,26.7µM*,?,-1.3%,?,1.7
CC12CC3CC(C)(C1)CC(C(=O)Nc1nn[nH]n1)(C3)C2,35.5µM*,-7.1%,3.0%,1.2%,-2.1%,-1.5
Cc1ccc(C(c2c(O)nc3n(c2=O)CCS3)c2c(O)nc3n(c2=O)CCS3)cc1,10µM*,16.8µM*,50.1µM*,2.1%,?,-1.3
CCOc1ccc(CCNC(=O)CCn2c(=O)c3cccn3c3ccc(F)cc32)cc1OCC,-2.0%[59 µM],/,5.5%,/,/,/
C/C(=N\N1CCN(Cc2ccccc2Cl)CC1)c1ccc(F)cc1,/,-11.8%,-3.8%,4.3%,-1.3%,-3.1
COc1ccc2nc(SCC(=O)Nc3ccccc3C)[nH]c2c1,/,-11.0%,0.0%,-0.5%,0.6%,-19.0
COc1ccc(CC(=O)Oc2ccc(Br)cc2F)cc1S(=O)(=O)N1CCOCC1,50.1µM*,-17.2%,-11.9%,1.2%,/,0.3
COc1ccc(CCNC(=O)c2ccc(Cn3c(=O)c4ccccc4n(CC(=O)C(C)(C)C)c3=O)cc2)cc1OC,-24.3%[59 µM],/,-0.3%,/,/,/
CC(=O)OC1C[C@]2(C)[C@@H](CC(O)C3[C@]4(C)CCC(O)C(C)[C@@H]4CC[C@]32C)/C1=C(/CCC=C(C)C)C(=O)O (some centres not stated),1.7%[2.33 µM],/,-0.3%,/,14.8%,/
O=C(NC1CCCCC1)N1CCC(n2cnc3ccccc32)CC1,56.2µM*,0.7%,-8.3%,3.0%,-6.8%,-2.1
CC(N)C12CC3CC(C1)CC(C(C)N)(C3)C2 (configuration not stated),0.8%[12.7 µM],-0.7%,-3.1%,-2.9%,5.0%,-0.2
Cc1cc(C)c2c(N)c(C(=O)NCC3CCCCC3)sc2n1,?,-2.8%,7.6%,-1.7%,-6.7%,-0.1
N#CC(C#N)=C1C=C2C=C(N3CCOCC3)CCC2CC1 (configuration not stated),?,51.9%,70.8µM*,-0.3%,11.0%,-1.0
C(=N\N1CCOCC1)/c1nc(-c2ccccc2)n2ccccc12,17.8µM*,-5.0%,7.3%,-3.0%,-20.9%,-1.7
COc1ccc(C2SCCN2C(=S)Nc2ccc(F)cc2)cc1 (configuration not stated),39.8µM*,-28.9%,?,1.6%,-9.1%,1.1
CC(Sc1nnc(CC(C)c2ccccc2)n1N)C(N)=O (configuration not stated),12.9%,1.8%,0.0%,1.8%,5.3%,0.2
Cc1ccc(-n2c(SCC(=O)O)nc3c(sc(=S)n3-c3ccc(C)c(C)c3)c2=O)cc1,?,-5.8%,-3.3%,-0.3%,4.3%,-2.2
CCc1ccccc1NC(=O)c1nnn(-c2ccc(F)cc2)c1C,11.5%[59 µM],/,-3.6%,/,/,/
CC(C)(C)c1ccc(-c2nc(C=O)c3ccccn23)cc1,-6.6%[2.33 µM],2.4%,-21.0%,-0.7%,13.7%,-2.5
COC(=O)C1=C(C(=O)OC)[C@@H]2N(C)c3ccccc3[C@@]23C[C@@H](C(=O)OC)N(C(=O)CC(C)C)C3=N1,-10.7%[59 µM],5.9%,-23.2%,1.7%,?,-6.4
CCOC(=O)c1c(-c2ccc(F)cc2)csc1NC(=O)CCN1CCOCC1,8.91µM*,-2.7%,-1.5%,0.4%,?,-1.4
SMILES,G9a block,PLK1 PBD block,VDR inh,MmCpn inh,Sfp inh,CCT modulator
Cc1nc(SCC(=O)O)n[nH]1,4.3%,3.5%,-13.7%,-1.1%,7.0%,-0.7
C=CCOC(=O)N[C@H](/C(C(=O)OC)=C(\C)NCc1ccccc1)c1ccc(C)cc1,/,/,-3.4%,/,-9.9%,/
CNC(=O)[C@H](C)/C=C(\c1cccnc1)C(NC(=O)OCc1ccccc1)c1ccc(C(=O)OC)cc1 (some centres not stated),/,/,/,/,18.1%,/
O=C1[C@@H]2C(c3cccnc3)=NO[C@@H]2C(=O)N1c1ccc(Br)cc1,8.91µM*,?,-23.3%,-0.2%,?,-2.9
COc1ccc2c(c1OC)C(=O)N1N=C(c3ccc(F)cc3)CC21 (configuration not stated),2.6%,11.9µM*,?,-0.1%,27.6%,1.7
O=C(COc1ccc(Cl)cc1)Nc1nnc(S(=O)(=O)N2CCc3ccccc32)s1,0.891µM*,/,-1.4%,/,/,/
Cc1nc2c(sc3nc4c(cc32)COC(C)(C)C4)c(=O)o1,?,-12.5%,11.4%,-3.2%,-22.2%,-0.1
Cc1ccc(N(C)C(=O)N2CCN(S(=O)(=O)c3ccc(C)c(C)c3)CC2)cc1,8.9%[59 µM],0.0%,-9.0%,0.4%,5.8%,-0.9
O=[N+]([O-])c1cc(/C=N/N2CCCCC2)ccc1Cl,44.7µM*,-2.1%,13.0%,2.0%,1.0%,1.1
Cc1ccccc1S(=O)(=O)N1[C@@H](c2ccc(Cl)cc2)C(C(=O)O)=CC[C@H]1c1ccc(Cl)cc1,/,29.9µM*,?,-0.7%,/,-4.0
COc1ccc(OC)c(NC(=O)Cn2c(=O)cc(C)c3c(C)nn(-c4cccc(Cl)c4C)c32)c1,-32.4%[59 µM],/,16.0%,/,/,/
Cc1cc(C)cc(Oc2c(C(F)(F)F)oc3cc(OCC(=O)NC4CCCCC4)ccc3c2=O)c1,-3.9%[59 µM],/,15.4%,/,/,/
O=S(=O)(NCC(c1ccco1)N1CCc2ccccc21)c1ccccc1 (configuration not stated),44.7µM*,-7.3%,14.7%,0.8%,/,-1.4
Cc1c(C#N)c(N)nc(Cl)c1C#N,-39.5%,-12.0%,0.4%,1.4%,-12.3%,-1.0
CCOC(=O)c1c(-c2ccc(-c3ccccc3)cc2)csc1NC(=O)CCN1CCOCC1,?,-1.9%,-12.1%,1.5%,-6.0%,0.5
Cc1cc(C)n(-c2nc3ccccc3nc2Nc2ccc(Cl)cc2Cl)n1,?,/,-13.2%,/,/,/
CC1SC(=S)N(c2ccc(N(C)C)cc2)C1=O (configuration not stated),44.7µM*,?,31.6µM*,-2.0%,-3.5%,0.9
S=c1[nH]nc(-c2ccccc2)n1/N=C/c1ccc(-c2ccccc2Cl)o1,?,-35.7%,-0.6%,-0.2%,?,2.3
